Screen size: about 1,100 compounds; about 390 (35%) were called active. Another 30% or so got no clear call; they are omitted. Some of the results follow. A number with no mark means an inactive call. The call rests on the fitted dose curve; in most records, active means well fitted inhibition curve with a large enough effect; inconclusive means small, poorly fitted or top-dose-only effect; inactive means flat fitted curve, though single readings scatter.
What follows are compounds tested against Luciferin 4-monooxygenase (Photinus pyralis) (UniProt P08659) (assay: qHTS of Nrf2 Activators: Hit Validation in Secondary FLuc Assay). Settings: firefly luciferase inhibition counter-screen, luminescence; series mostly up to 57.5 µM; activity, negative = inhibition: at the top concentration.
From the text: Many diseases have some form of oxidative stress injury and ties to inflammation, causing a host of problems for the patient. The antioxidant response element (ARE) plays an important role in alleviating the harmful effects of oxidative stress. The antioxidant response element (ARE) is a transcriptional regulatory element involved in the activation of genes coding for a number of antioxidant proteins and detoxifying enzymes. These enzymes work in concert to protect tissues from oxidative insults and chemical toxicities in human hepatocytes and immune cells. The protective effects of ARE activation are primarily triggered through Nrf2 (NF-E2-related factor) binding to and activating AREs. It is known that Nrf2 controls the production of over 250 antioxidant and detoxification proteins (Hu et al., 2006), thereby protecting tissues by increasing cellular antioxidant content and suppressing inflammatory signaling pathways. The transcription factor Nrf2 is a central link between oxidative chemicals, such as phenolic antioxidants and electrophilic compounds, and the activation of ARE. Nrf2 levels are constitutively low as a consequence of its interaction with Keap1, which targets its degradation (Zipper and Mulcahy, 2002). Electrophiles react with key cysteine residues in Keap1, releasing Nrf2 and allowing its translocation to the nucleus. Once within the nucleus, Nrf2 complexes with coactivators such as p300, and binds to the AREs to induce gene transcription of cytoprotective enzymes, resulting in the prevention of toxicity. Activation of Nrf2 protects tissues by increasing cellular antioxidant content and suppressing inflammatory signaling pathways. Identifying novel and potent Nrf2 activators by using the AREc32 cell line to detect ARE activation by small molecules will lead to the identification and development of probes to study protective pathways in multiple tissues. These specific probes are essential to study the ARE pathway, and eventually to determine whether this pathway does activate genes that could protect against a host of diseases, including cardiovascular diseases, obesity, diabetes, Alzheimer's, and Parkinson's disease.
This project's aim is to identify novel and potent Nrf2 activators by using the AREc32 cell line to detect ARE activation by small molecules, which will lead to the identification and development of probes to study the ARE pathway. In this counter assay, we aim to identify false positive as identified from this primary assay using an FLuc assay with an inhibiting read-out.
NIH Chemical Genomics Center [NCGC]
NIH Molecular Libraries Probe Centers Network [MLPCN]
Assay Submitter (PI): Curtis Klaassen, University of Kansas Medical Center
Assess whether an activator in the primary assay potentially causes such activation by inhibitor-induced stabilization of the firefly luciferase reporter enzyme by determining whether it inhibits firefly luciferase in the presence of Km concentrations of its substrates (ATP and D-luciferin).
In the case of `Cc1cccc(C(=O)Nc2nnc(SCC(=O)NCc3ccco3)s2)c1`, the Potency is reported as 2.39 µM (active).
In the case of `CCOc1ccc(-n2c(O)c(N=Nc3ccc([N+](=O)[O-])cc3)c(=O)[nH]c2=O)cc1`, the “activity, negative = inhibition” value is reported as -3.35%.
With `Clc1ccccc1Nc1ncnc(-n2cccc2)n1` the Potency was 2.13 µM (active).
For `Cn1c(O)c(N=Nc2ccc(S(=O)(=O)N3CCOCC3)cc2)c(=O)n(C)c1=O`, the “activity, negative = inhibition” value was -18.4%.
In the case of `CC(=CCOc1ccc2ccc(=O)oc2c1)C1=CC(=O)C(C)(C)O1`, the “activity, negative = inhibition” value is reported as -24.9%.
`O=C(O)c1ccc([N+](=O)[O-])c([N+](=O)[O-])c1` was tested, and the “activity, negative = inhibition” value was -1.27%.
For `Clc1cccc(/C=N\Nc2nccs2)c1`, the Potency was 4.78 µM (active).
`O=C(Nc1ccc(Cl)c(Cl)c1)c1ccco1` was tested, and the Potency was 9.53 µM (active).
For `O=C1c2ccccc2-c2cc3ccccc3cc21`, the Potency was 4.78 µM (active).
In the case of `NC(=O)c1c(NC(=O)c2ccccc2F)sc2c1CCC2`, the Potency is reported as 1.35 µM (active).
In the case of `Fc1cccc(F)c1-c1nc(-c2ccc(Cl)cc2)no1`, the Potency is reported as 2.13 µM (active).
Further: nearly all actives have a fitted effect of over 65% in size.
On the % scale 0 is the no-effect control and ±100 the full control effect; potency means the concentration at half of the fitted maximal effect.
